Source: PubChem BioAssay
LDHA block: LDHA (human) enzyme inhibition; P00338; purified LDHA, NADH/diaphorase-resazurin fluorescence; stronger effect = lower value; activity change, % (values are at about 110 or 230 µM); 480,000 tested, 0.15% active; AID 1347041; in the data active means activity change below about -30%; inconclusive means mostly about -25% to -30%;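 further: plate controls were DMSO wells for no effect and wells without enzyme for full effect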
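Human LDH5 (2 nM) was incubated with 0.06 mM NADH and 0.2 mM pyruvate for 5 min at room temperature in Tris pH 7.4. Remaining NADH was coupled through diaphorase/resazurin, and resorufin fluorescence was read at 0 and 20 min.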
Mito fusion yeast: inhibitors of mitochondrial division or activators of mitochondrial fusion | Potency, µM (series often up to 46.1 µM), for the others: at the highest dose growth rescue (activation), usual class: activators | S. cerevisiae fusion-defective mutant growth rescue, CellTiterGlo 48 h | 320,000 tested, 0.23% active; further: potency means the concentration at half of the fitted maximal effect; % of control where 0% means no effect; nearly all actives have a fitted effect of over 45% in size
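Read-out: ATP-based luminescence (CellTiterGlo, 10 min ambient) reporting growth of fusion-defective ts yeast after 48 hours at 37C on glycerol/ethanol YPEG medium in the presence of compound.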
IDH1 R132H inh: human IDH1 R132H inhibition; Potency, µM (doses to about 76.6 µM), without a hit: top-dose activity change, negative = inhibition, hits mostly inhibitors; IDH1-R132H enzyme, NADPH consumption, diaphorase/resazurin fluorescence; AID 602179; 390,000 tested, 0.093% active; O75874; further: potency means the concentration at half of the fitted maximal effect; on the % scale 0 is the no-effect control and ±100 the full control effect; nearly all actives have a fitted effect of over 65% in size
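IDH1-R132H (0.5 ug/mL dispensed) in pH 7.5 Tris buffer was preincubated 30 min with compound, then given a substrate mix of 0.016 mM NADPH and 2 mM alpha-KG for 80 min at room temperature; remaining NADPH was read by diaphorase/resazurin fluorescence.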
ASM inhibitor: human S-ASM enzyme inhibition; P17405; placental ASM, HMU-PC fluorogenic substrate, 60 min; Potency, µM (top dose mostly 57.5 µM), without a hit: at the highest dose activity change, negative = inhibition, usual class: inhibitors; 340,000 tested, 0.006% active; further: potency means the concentration at half of the fitted maximal effect
Target sequence (P17405 47-631 limits assumed): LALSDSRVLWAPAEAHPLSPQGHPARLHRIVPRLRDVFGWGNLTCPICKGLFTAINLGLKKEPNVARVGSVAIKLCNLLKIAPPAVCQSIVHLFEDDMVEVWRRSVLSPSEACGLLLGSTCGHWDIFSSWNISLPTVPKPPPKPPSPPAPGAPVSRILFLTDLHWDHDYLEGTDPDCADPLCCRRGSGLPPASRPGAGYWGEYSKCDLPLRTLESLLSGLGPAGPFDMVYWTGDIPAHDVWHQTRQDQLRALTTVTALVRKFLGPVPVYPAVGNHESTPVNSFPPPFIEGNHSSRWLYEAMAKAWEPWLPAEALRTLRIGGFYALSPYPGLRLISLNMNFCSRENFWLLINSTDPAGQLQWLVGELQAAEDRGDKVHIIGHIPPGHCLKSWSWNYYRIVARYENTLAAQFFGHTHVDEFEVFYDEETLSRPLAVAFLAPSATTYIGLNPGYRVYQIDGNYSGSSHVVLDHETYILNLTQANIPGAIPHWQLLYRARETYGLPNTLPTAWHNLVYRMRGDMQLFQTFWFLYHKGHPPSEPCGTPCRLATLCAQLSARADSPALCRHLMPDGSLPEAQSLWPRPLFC
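qHTS format. ASM enzyme prepared from human placenta hydrolyses the fluorogenic substrate HMU-PC0 (9 uM final) over 60 min at 37 °C after a 10 min compound preincubation.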
ClpP mod: qHTS Assay for Activators of ClpP. purified B. subtilis ClpP, FRET peptide cleavage, 20 min. Potency, µM (top dose mostly 57.5 µM), without a hit: at the highest dose activity change, negative = active. 340,000 tested, 1.9% active. ATP-dependent Clp protease proteolytic subunit (Bacillus subtilis (strain 168)), P80244. AID 651965, 2013; active means well fitted falling curve with a large enough effect; inconclusive means small, poorly fitted or top-dose-only effect; inactive means no such curve, though single readings can be large or run the other way; further: potency means the concentration at half of the fitted maximal effect; the source files actives as falling curves though it sought activators and does not explain the sign; nearly all actives have a fitted effect of over 65% in size
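FRET quenching reversal measured ClpP activation: 10 microg/mL B. subtilis ClpP at pH 8 with the FRET-FV decapeptide, read at 430 nm after 320 nm excitation. The 20-min minus 0-min signal was scaled between DMSO/no-enzyme wells and ADEP (5.8 microM final).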
RGS4 inh: blocks human RGS4-accelerated GTP hydrolysis; P49798; Transcreener GDP fluorescence polarization, RGS4-accelerated GTP hydrolysis; Potency, µM (highest dose often 114 µM), inactives show top-dose activity change, negative = inhibition, usual class: inhibitors; 390,000 tested, 0.039% active; AID 504845; further: potency means the concentration at half of the fitted maximal effect; on the % scale 0 is the no-effect control and ±100 the full control effect; nearly all actives have a fitted effect of over 75% in size
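MLSMR compounds (23 nl, pin-transferred) preincubated 10 min at room temperature with a 500nM (2x) first reagent, then RGS4 at 900nM (2x) plus Transcreener GDP mix added; fluorescence polarization (620/688 nm) read before and after 90 min at 30 °C.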
Starred values were filed as active, the others as inactive; i = inactive; u = inconclusive; x = not tested or not shown; ! = not confirmed by another sample. This is one part of a sample in which hits are shown more often than they occur. Unless noted, the call rests on the fitted dose curve; in most records, active means well fitted curve in the direction sought with a large enough effect; inconclusive means small, poorly fitted or top-dose-only effect, or another doubt; inactive means no such curve, though single readings can be large; an effect the other way counts as inactive or inconclusive.

SMILES | LDHA block | Mito fusion yeast | IDH1 R132H inh | ASM inhibitor | ClpP mod | RGS4 inh
Cc1ccc(NC(=O)CN2C(=O)c3ccccc3C2=O)cc1 | -8 | 1% | 15% | 1% | 28µM* | 1%
N#C/C(=C\c1ccc(Cl)cc1)c1nc(-c2cc3ccccc3oc2=O)cs1 | -5 | x | -5% | x | -1% | -8%
O=C(CSc1nc(-c2ccccc2)c(-c2ccccc2)[nH]1)Nc1ccc2c(c1)OCO2 | -8 | 1% | -5% | x | 25µM* | -4%
CCOc1ccc(NC(=O)CN(C)C(=O)c2cc(-c3ccc(OC)cc3)nc3ccccc23)cc1OCC | 0 | u | 5% | 36% | 32µM* | -6%
CC(C)(Sc1ccc(CCN(CCCCC2CCCCC2)C(=O)NC2CCCCC2)cc1)C(=O)O | 2 | -46% | 10% | -1% | 1% | 27µM*!
COc1ccc(C(=O)c2c(C(F)(F)F)oc3c2C(=O)c2ccccc2C3=O)cc1 | 19 | -5% | 14% | -13% | 3.2µM* | 16%
COc1cc2[nH]c(=O)n(CCCCCC(=O)NCCCN3CCC(C)CC3)c(=O)c2cc1OC | -3 | 5% | 19% | 1% | 16µM* | 10%
CC(=O)Nc1ccc(Nc2cc(C)nc3c(-c4ccc(C)cc4)cnn23)cc1 | -19 | x | x | x | x | x
NS(=O)(=O)c1ccc(NN=C2c3ccccc3-c3ccccc32)c([N+](=O)[O-])c1 | -8 | x | x | x | x | x
CCOC(=O)c1c(NC(=O)c2cccc(N3C(=O)CCC3=O)c2)sc(C)c1C | -6 | 2% | 7% | -3% | -9% | 14%
CN(C)c1ccc(-c2nn3c(-c4ccccc4Cl)nnc3s2)cc1 | 8 | -1% | -2% | i | 16µM* | u
COC(=O)c1ccc(Cn2cnc3c(sc4nc(N5CCOCC5)c5c(c43)CCCC5)c2=O)o1 | -6 | 13% | u | -12% | 28µM* | -31%
O=C(CCn1cnnn1)N1CCCC(Nc2ccc(F)c(F)c2)C1 (stereo not given) | 11 | 0% | 9% | 0% | 32µM* | 0%
Cc1c(Cc2ccccc2)c(=O)oc2cc(OCc3ccc(C(C)(C)C)cc3)ccc12 | 6 | x | x | x | x | x
O=C(Nc1nc(-c2ccc(F)c(F)c2)cs1)c1cc(=O)c2ccccc2o1 | -11 | x | x | x | x | x
COCCn1c(=N)c(C(=O)NCCc2ccccc2)cc2c(=O)n3cccc(C)c3nc21 | -8 | x | -1% | i | 1.4µM* | 16%
O=C(Nc1cc(=O)[nH]c2nc(C(F)(F)F)nn12)c1ccc(Cl)cc1 | 10 | x | x | x | x | x
COCCn1cc(C(=O)NCCN(C)C)c2c3ccccc3n(C)c2c1=O | -10 | -5% | -2% | 14% | 4% | -5%
Cc1nc2cc(NS(=O)(=O)c3c(C)c(C)cc(C)c3C)ccc2s1 | -4 | 35µM* | 10% | -19% | 2% | -4%
O=C(Nc1ccc2ccccc2c1)C1=C(c2ccccc2)S(=O)(=O)CCO1 | 0 | x | x | x | x | x
Cc1ccc(Sc2cnn(-c3ccccc3)c(=O)c2Cl)cc1 | -2 | 11% | 7% | -10% | -2% | 0%
O=C(CNC(=O)c1ccccc1F)OCC(=O)N1CCCCC1 | -10 | -2% | -7% | 5% | 25µM* | -44%
COc1ccc(CN2CCN(Cc3c[nH]c4ccccc34)CC2)c(OC)c1 | -33* | x | -4% | x | -6% | x
COc1ccc(OC)c(Nc2ncnc3c2cnn3-c2cccc(C)c2)c1 | 1 | 16µM* | 1% | -4% | u | 7%
O=C(CSc1nc(-c2ccccc2)[nH]c1-c1ccccc1)Nc1ccc2c(c1)OCO2 | 2 | x | 9% | x | -14% | -14%
CNC(=O)c1cc2ccc(OC)cc2oc1=O | -5 | -3% | 2% | 386% | 84% | 27%
Cc1cccc(C)c1Nc1c(-c2cccs2)nc2ncccn12 | -4 | x | -5% | x | 0% | 23%
CCOc1ccc(NC(=O)Nc2nnc(N3CCCCC3)s2)cc1 | -5 | x | x | x | x | x
